Consider 25 molecules from PubChem BioAssay AID485270 (The Scripps Research Institute Molecular Screening Center, 2010).

The whole screen tested about 330,000 compounds, of which about 5,800 (1.8%) were called active. No stated cut-off is given here; in the data, active means inhibition mostly above about 38% (no sharp cut-off); inactive means mostly below about 40%. The sample as a whole holds a higher share of actives than the screen did.

The target of the assay is Orexin/Hypocretin receptor type 1 (Homo sapiens) (UniProt O43613). Nature of the assay: antagonists of human orexin 1 receptor (OX1R) (AID 485270).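 Further: 0% = agonist challenge alone and 100% = reference antagonist.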 As to conditions: OX1R-expressing cells, FRET antagonist read-out; at 6.6 µM; stronger effect = higher value.
Chain of Orexin/Hypocretin receptor type 1 (Homo sapiens) (O43613 whole entry, looked up): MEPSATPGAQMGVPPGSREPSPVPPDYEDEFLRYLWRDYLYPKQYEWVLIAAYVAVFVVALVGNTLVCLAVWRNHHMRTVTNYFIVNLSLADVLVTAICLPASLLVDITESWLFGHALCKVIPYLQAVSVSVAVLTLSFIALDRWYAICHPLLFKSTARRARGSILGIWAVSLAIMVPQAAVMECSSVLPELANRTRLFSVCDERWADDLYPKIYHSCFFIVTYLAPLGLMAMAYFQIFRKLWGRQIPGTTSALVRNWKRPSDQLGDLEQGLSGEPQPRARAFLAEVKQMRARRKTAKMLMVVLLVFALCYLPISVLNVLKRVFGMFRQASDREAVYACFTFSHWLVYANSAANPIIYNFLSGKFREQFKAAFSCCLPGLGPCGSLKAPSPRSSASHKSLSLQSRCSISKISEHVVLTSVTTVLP
For the molecule `Cc1ccc(S(=O)(=O)Nc2ccc(F)c(S(=O)(=O)N3CCOCC3)c2)cc1`, the inhibition is 21.7% (inactive).
On to `COc1cc(SC#N)ccc1N=Cc1c(C)[nH]n(-c2ccc(C)cc2)c1=O`, for which the inhibition is 14.1% (inactive).
Regarding `CC(=O)C(CC(=O)N1CCCC1)C(=O)Nc1ccc(Cl)cc1` (stereo not given), the inhibition is -2.02% (inactive).
Turning to `CN1CCN(/N=C/c2ccc(-c3ccc([N+](=O)[O-])cc3)o2)CC1`, the inhibition was 83.2% (active).
In the case of `O=C(Nc1ccc(Br)cn1)c1ccc([N+](=O)[O-])o1`, the inhibition is 64.5% (active).
With `C[C@@H](CN1CCC[C@H]1CN1C(N)=NC[C@@H]1Cc1ccccc1)N1C[C@@H](Cc2ccccc2)N(CCCC2CCCC2)C1=N`, the inhibition is 11.4% (inactive).
In the case of `CC(O)CNCCOc1cccc(Oc2ccccc2)c1` (stereo not given), the inhibition was 3.22% (inactive).
`Cc1ccc(S(=O)(=O)N2CCN(CC(=O)N/N=C/c3cc([N+](=O)[O-])ccc3Cl)CC2)cc1`: the inhibition was 19.3% (inactive).
With `C=CC[C@@H](CC(=O)NCCO)C(=O)N[C@H](C)COC(=O)[C@@H](CC=C)CC(=O)OC(C)(C)C`, the inhibition is 5% (inactive).
As for `C[C@@H]1CN([C@@H](C)CO)C(=O)c2cccc(NS(=O)(=O)c3ccc(F)cc3)c2O[C@H]1CN(C)C(=O)NC1CCCCC1`, the inhibition was 11.9% (inactive).
For the molecule `CCOc1ccc(N2CC(C(=O)NCCN3C(=O)S/C(=C\c4cccnc4)C3=O)CC2=O)cc1` (stereo not given), the inhibition is 55.7% (active).
For `COc1cc(C)ccc1OCC(=O)OCC(=O)c1ccc[nH]1` the value was 11.8% (inactive); for `COc1ccc(S(=O)(=O)N2CCN(c3cnccn3)CC2)cc1`, 16.4% (inactive).
As for `Cc1cccc(OP(=O)(Nc2c(C)n(C)n(-c3ccccc3)c2=O)Oc2cccc(C)c2)c1`, the figure is 61.5% (active); as for `CCOCN(C(=O)Cn1c(C(C)O)nc2ccccc21)c1c(C)cccc1CC` (stereo not given), 24% (inactive); as for `Cc1ccc(S(=O)(=O)N2C3C=CC(C3)C2C(=O)O)cc1` (stereo not given), 7.96% (inactive).
For `O=C(NNS(=O)(=O)c1c(F)cc(F)c(Cl)c1F)C12CC3CC(CC(C3)C1)C2` the value was 6.19% (inactive).
In the case of `CSc1nsc(NC(=O)Nc2ccccc2)n1`, the inhibition is 19.6% (inactive).
Take `O=C(/C=C/c1ccco1)Nc1ccc(Oc2ccccc2)cc1`: the inhibition is 62.7% (inactive).
For `COc1ccccc1-n1c(-c2cc(-c3ccco3)[nH]n2)n[nH]c1=S`, the inhibition was 4.56% (inactive).
For `COc1ccccc1/C=N/Nc1nc(C)c(C(C)=O)s1` the value was 13.4% (inactive); for `O=C(NCCCN1CCOCC1)c1cn(-c2ccccc2)nc1-c1ccc(F)cc1`, 1.24% (inactive).
As for `COc1ccc(S(=O)(=O)N2CCCCCC2)cc1NC(=O)Cc1ccc(OC)c(OC)c1`, the figure is 8.64% (inactive).
For `CN(Cc1ccc(CNC[C@H]2O[C@@H](n3cnc4c(N)ncnc43)[C@H](O)[C@@H]2O)o1)S(C)(=O)=O`, the inhibition was -3.7% (inactive).
For `CCN(C(=O)COC(=O)c1ccccc1O)c1cccc2ccccc12` the value was 4.23% (inactive).

Usually inhibition stands for the change of the read-out against control, counted positive when it falls.
